The results in this text go back to PubChem BioAssay (EPA / NIEHS).

“And” between values parts separate entries of the source, which are not always exact repeats. Equal entries are not always repeated. Results filed as inconclusive are left out. The source made the active and inactive calls. How the source made its calls, unless noted: active means hit-call score of the fitted dose curve at least 0.9, where 1 is the maximum; inactive means score below 0.9.

The first assay is described as follows: CEETOX_H295R_CORTIC: CeeTox H295R High-throughput Steroidogenesis Assay for Corticosterone (CORTIC) (AID 2283437).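 Further: corticosterone secreted into medium quantified by mass spectrometry.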 The note with it: actives raise or lower the signal. The procedure, abridged:
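48 h forskolin (10 uM) prestim, then 48 h chemical exposure, final DMSO 0.1%. Readout: corticosterone in medium by LC-MS/MS after MTBE extraction. Gain/loss fit vs DMSO; MTT viability in same wells.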
As for `Cc1cccc(C)n1`, the outcome was inactive.

As to `N#Cc1ccccc1O`, the compound was called inactive.

As for `CCCCCCCCCc1ccc(OCCO)cc1`, the compound was called inactive.

`O=C1C=CC(=O)N1c1ccccc1`: the compound was called inactive.

Take `CCCCCCCCCCCCC[N+](C)(C)Cc1ccccc1`: the compound was called inactive.

Take `CC1CCCCC1`: the result was inactive.

For the compound `O=C1c2ccccc2C(=O)c2c(Cl)cccc21`, the compound was called inactive.

As for `CCCCC(CC)COC(=O)c1ccc(N(C)C)cc1` (stereo not drawn), the outcome was inactive.

Take `CCOCOCC`: the compound was classed as inactive.

As to `C[C@]12CC[C@H]3C(=CCc4cc(O)ccc43)[C@@H]1CCC2=O`, the compound was called inactive.

The next assay is described as follows: CEETOX_H295R_DOC: CeeTox H295R High-throughput Steroidogenesis Assay for DOC (AID 2283439). Conditions: actives raise or lower the signal. Summed up: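 Human adrenocortical H295R cells, passages up to 10, received 10 uM forskolin for 48 h before chemical addition. After another 48 h exposure in 0.1% DMSO, secreted DOC was measured by LC-MS/MS, with gain or loss fitted against DMSO controls.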
Take `Cc1cccc(C)n1`: the result was inactive.

In general, AC50 refers to the concentration giving half of the maximal activity seen. Regarding `N#Cc1ccccc1O`, the AC50 is 77.7 µM (active).

With `CCCCCCCCCc1ccc(OCCO)cc1`, the result was inactive.

With `O=C1C=CC(=O)N1c1ccccc1`, the compound was classed as inactive.

Regarding `CCCCCCCCCCCCC[N+](C)(C)Cc1ccccc1`, the AC50 is 0.337 µM (active).

As for `CC1CCCCC1`, the result was inactive.

Regarding `O=C1c2ccccc2C(=O)c2c(Cl)cccc21`, the result was inactive.

For `CCCCC(CC)COC(=O)c1ccc(N(C)C)cc1` (stereo not drawn), the half-maximal activity concentration (AC50) is 6.74 µM (active).

On to `CCOCOCC`, for which the outcome was inactive.

For `C[C@]12CC[C@H]3C(=CCc4cc(O)ccc43)[C@@H]1CCC2=O`, the half-maximal activity concentration (AC50) was 0.811 µM (active).

The nature of another assay: CEETOX_H295R_ESTRADIOL: CeeTox H295R High-throughput Steroidogenesis Assay for Estradiol (AID 2283440).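 Further: estradiol secreted into medium quantified by LC-MS/MS after dansyl derivatisation.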 The note with it: actives raise or lower the signal. The procedure, abridged:
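Estradiol in spent medium measured by LC-MS/MS after dansyl chloride derivatisation. Forskolin-primed (10 uM, 48 h) human adrenal H295R cells received test chemical 48 h at 0.1% DMSO; concentrations lowered until MTT viability >/=70%.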
Turning to `Cc1cccc(C)n1`, the compound was classed as inactive.

As for `CCCCCCCCCc1ccc(OCCO)cc1`, the result was inactive.

In the case of `O=C1C=CC(=O)N1c1ccccc1`, the compound was called inactive.

Regarding `CCCCCCCCCCCCC[N+](C)(C)Cc1ccccc1`, the outcome was inactive.

Take `CC1CCCCC1`: the outcome was inactive.

With `O=C1c2ccccc2C(=O)c2c(Cl)cccc21`, the outcome was inactive.

With `CCCCC(CC)COC(=O)c1ccc(N(C)C)cc1` (stereo not drawn), the compound was classed as inactive.

In the case of `CCOCOCC`, the result was inactive.

A further assay can be described thus: CEETOX_H295R_ESTRONE: CeeTox H295R High-throughput Steroidogenesis Assay for Estrone (AID 2283441).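 Further: estrone secreted into medium measured by LC-MS/MS after dansyl derivatization.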 The note with it: actives raise or lower the signal. The procedure, abridged:
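Forskolin-stimulated H295R cells are treated 48 h with chemical, and estrone in the medium is measured by LC-MS/MS. Activity is fitted in both directions relative to DMSO controls, with chemicals diluted until MTT viability reaches at least 70%.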
Regarding `Cc1cccc(C)n1`, the compound was called inactive.

As for `CCCCCCCCCc1ccc(OCCO)cc1`, the compound was classed as inactive.

In the case of `O=C1C=CC(=O)N1c1ccccc1`, the compound was called inactive.

Regarding `CCCCCCCCCCCCC[N+](C)(C)Cc1ccccc1`, the compound was classed as inactive.

As to `CC1CCCCC1`, the compound was classed as inactive.

In the case of `O=C1c2ccccc2C(=O)c2c(Cl)cccc21`, the call was inactive.

With `CCCCC(CC)COC(=O)c1ccc(N(C)C)cc1` (stereo not drawn), the compound was classed as inactive.

With `CCOCOCC`, the call was inactive.

The next assay in a line: CEETOX_H295R_PROG: CeeTox H295R High-throughput Steroidogenesis Assay for Progesterone (PROG) (AID 2283442).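 On AC50: human H295R adrenal cells primed with 10 µM forskolin before dosing.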 The note with it: actives raise or lower the signal. The procedure, abridged: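 Progesterone secreted by human H295R cells was measured by LC-MS/MS following 48 h chemical exposure at 0.1% DMSO, preceded by 48 h forskolin (10 uM) stimulation. Same-well MTT viability; cytotoxic concentrations diluted 10- or 100-fold and retested.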
Take `Cc1cccc(C)n1`: the call was inactive.

Regarding `N#Cc1ccccc1O`, the compound was called inactive.

For `CCCCCCCCCc1ccc(OCCO)cc1`, the call was inactive.

Take `O=C1C=CC(=O)N1c1ccccc1`: the compound was classed as inactive.

For the compound `CCCCCCCCCCCCC[N+](C)(C)Cc1ccccc1`, the AC50 is 0.159 µM (active).

Consider `CC1CCCCC1`, for which the outcome was inactive.

`O=C1c2ccccc2C(=O)c2c(Cl)cccc21`: the compound was classed as inactive.

On to `CCCCC(CC)COC(=O)c1ccc(N(C)C)cc1` (stereo not drawn), for which the concentration at half-maximal activity (AC50) is 6.01 µM (active).

As for `CCOCOCC`, the result was inactive.

For `C[C@]12CC[C@H]3C(=CCc4cc(O)ccc43)[C@@H]1CCC2=O`, the AC50 was 0.502 µM (active).

The nature of a further assay: CEETOX_H295R_TESTO: CeeTox H295R High-throughput Steroidogenesis Assay for Testosterone (TESTO) (AID 2283457).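 On AC50: cells exposed to chemicals for 48 h before medium collection.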 Conditions: actives raise or lower the signal. Summed up: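 Testosterone secreted into the medium over 48 h by H295R cells (maximum passage 10) was quantified by LC-MS/MS after MTBE extraction. Fitted in both directions against DMSO, with concentrations diluted until MTT viability was ≥70%.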
`Cc1cccc(C)n1`: the outcome was inactive.

`CCCCCCCCCc1ccc(OCCO)cc1`: the compound was classed as inactive.

`O=C1C=CC(=O)N1c1ccccc1`: the outcome was inactive.

Take `CCCCCCCCCCCCC[N+](C)(C)Cc1ccccc1`: the compound was called inactive.

For `CC1CCCCC1`, the result was inactive.

For `O=C1c2ccccc2C(=O)c2c(Cl)cccc21`, the outcome was inactive.

As to `CCOCOCC`, the call was inactive.

On to `C[C@]12CC[C@H]3C(=CCc4cc(O)ccc43)[C@@H]1CCC2=O`, for which the AC50 is 4.29 µM (active).

A short description of the next assay: ATG_XTT_Cytotoxicity: Cytotoxicity Assessment in the Attagene TRANS-FACTORIAL HepG2 Assay (AID 2283584; active means hit-call score of the fitted dose curve at least 0.9, where 1 is the maximum;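 on AC50: cells exposed to compound for 24 h before reading; active means loss of viability signal versus DMSO baseline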).
Settings: not given
Summed up: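 Viability endpoint from XTT after 24 h chemical exposure of reporter-transfected human HepG2 liver cells; signal loss fitted relative to DMSO negative control.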
Turning to `Cc1cccc(C)n1`, the result was inactive.

For the compound `CCCCCCCC/C=C\CCCCCCCC(=O)OCC(O)CO` (stereo not drawn), the compound was classed as inactive.

For the compound `COCCOCCC[Si](C)(O[Si](C)(C)C)O[Si](C)(C)C`, the compound was classed as inactive.

Take `CCC(Cc1c(I)cc(I)c(N)c1I)C(=O)O` (stereo not drawn): the compound was classed as inactive.

`N#Cc1ccccc1O`: the call was inactive.

Take `CCCCCCCCCc1ccc(OCCO)cc1`: the result was inactive.

As to `O=C1C=CC(=O)N1c1ccccc1`, the compound was classed as inactive.

Take `CC(C)OC=O`: the compound was called inactive.

For `CC(C)(C)c1cc(CCC(=O)OCC(COC(=O)CCc2cc(C(C)(C)C)c(O)c(C(C)(C)C)c2)(COC(=O)CCc2cc(C(C)(C)C)c(O)c(C(C)(C)C)c2)COC(=O)CCc2cc(C(C)(C)C)c(O)c(C(C)(C)C)c2)cc(C(C)(C)C)c1O`, the outcome was inactive.

On to `CCCCCCCCCCCCC[N+](C)(C)Cc1ccccc1`, for which the concentration at half-maximal activity (AC50) is 31.7 µM (active).

On to `CC(C)(C)c1cc(Cc2cc(C(C)(C)C)c(O)c(C(C)(C)C)c2)cc(C(C)(C)C)c1O`, for which the result was inactive.

Take `CC1CCCCC1`: the outcome was inactive.

Turning to `Cc1ccc(O)c(-n2nc3ccccc3n2)c1`, the outcome was inactive.

On to `CCCCC(CC)COC(=O)c1ccc(N(C)C)cc1` (stereo not drawn), for which the compound was classed as inactive.

Take `F[Si-2](F)(F)(F)(F)F`: the result was inactive.

For the compound `CCOCOCC`, the compound was called inactive.

Take `C[C@]12CC[C@H]3C(=CCc4cc(O)ccc43)[C@@H]1CCC2=O`: the compound was classed as inactive.

On to `CCCCCCCC/C=C\CCCCCCCC(=O)N(C)CC(=O)O`, for which the AC50 was 128 µM (active).

In the case of `CCCCCCCCCCCCCC[P+](CCCC)(CCCC)CCCC`, the AC50 was 8.53 µM (active).

For the compound `CCc1cc(Cc2cc(CC)c(N)c(CC)c2)cc(CC)c1N`, the compound was called inactive.

Regarding `CCOC(OCC)OCC`, the call was inactive.

For the compound `O=C(c1ccccc1)c1ccc(O)cc1O`, the compound was classed as inactive.

Turning to `CCN=c1cc2oc3cc(NCC)c(C)cc3c(-c3ccccc3C(=O)OCC)c-2cc1C`, the AC50 was 32 µM (active).

In the case of `Cc1ccc([N+](=O)[O-])c(C)c1`, the outcome was inactive.

As to `CCCCOC(=O)C(C)O` (stereo not drawn), the compound was called inactive.

Another assay can be described thus: TOX21_p53_BLA_p2_viability: Viability Assessment in the Tox21 HCT-116 p53 Agonism Beta-lactamase Assay, Phase 2 (AID 2283591; active means hit-call score of the fitted dose curve at least 0.9, where 1 is the maximum;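 further: compound exposure lasted 16 h at 37 °C; actives lower the ATP signal meaning cytotoxicity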).
Settings: not given
The procedure, abridged:
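HCT116 p53-bla cells, 4000/well, dosed after 5 h plating (217-fold dilution of DMSO stocks) and incubated 16 h at 37C. Viability taken as cellular ATP by CellTiter-Glo luminescence after 30 min RT; signal loss marks cytotoxicity.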
On to `CCC(Cc1c(I)cc(I)c(N)c1I)C(=O)O` (stereo not drawn), for which the result was inactive.

Consider `CC(=O)CCC(C)C`, for which the result was inactive.

Consider `O=C1C=CC(=O)N1c1ccccc1`, for which the concentration at half-maximal activity (AC50) was 69.7 µM (active).

Consider `CC(C)OC=O`, for which the compound was called inactive.

`Cc1ccc(O)c(-n2nc3ccccc3n2)c1`: the compound was classed as inactive.

In the case of `CCCCC(CC)COC(=O)c1ccc(N(C)C)cc1` (stereo not drawn), the outcome was inactive.

For `OCC1CCCO1` (stereo not drawn), the outcome was inactive.

On to `CCN=C1C=CC(=C(c2ccc(N(CC)CC)cc2)c2ccc(N(CC)CC)cc2)c2ccccc21`, for which the AC50 is 60.4 µM (active).

In the case of `C[C@]12CC[C@H]3C(=CCc4cc(O)ccc43)[C@@H]1CCC2=O`, the result was inactive.

For the compound `CCCCCCCC/C=C\CCCCCCCC(=O)N(C)CC(=O)O`, the AC50 is 37.1 µM (active).

Turning to `CCc1cc(Cc2cc(CC)c(N)c(CC)c2)cc(CC)c1N`, the call was inactive.

For `O=C(c1ccccc1)c1ccc(O)cc1O`, the outcome was inactive.

Turning to `CCN=c1cc2oc3cc(NCC)c(C)cc3c(-c3ccccc3C(=O)OCC)c-2cc1C`, the AC50 is 38.3 µM (active) and 45.9 µM (active).

Turning to `Cc1ccc([N+](=O)[O-])c(C)c1`, the outcome was inactive.
